For 25 compounds, z-score results are on record in PubChem BioAssay.

In the assay the target is NADPH oxidase 5 (Homo sapiens) (UniProt Q96PH1). The assay can be described thus: NOX5-dependent H2O2 signal modulators, primary screen, NOX inhibitor project, cell-based, HEK293-NOX5, Amplex Red fluorescence (AID 1161). Conditions: HEK293-NOX5, ionomycin, 45 min, higher = more signal.
NADPH oxidase 5 (Homo sapiens), sequence (Q96PH1 whole entry, looked up): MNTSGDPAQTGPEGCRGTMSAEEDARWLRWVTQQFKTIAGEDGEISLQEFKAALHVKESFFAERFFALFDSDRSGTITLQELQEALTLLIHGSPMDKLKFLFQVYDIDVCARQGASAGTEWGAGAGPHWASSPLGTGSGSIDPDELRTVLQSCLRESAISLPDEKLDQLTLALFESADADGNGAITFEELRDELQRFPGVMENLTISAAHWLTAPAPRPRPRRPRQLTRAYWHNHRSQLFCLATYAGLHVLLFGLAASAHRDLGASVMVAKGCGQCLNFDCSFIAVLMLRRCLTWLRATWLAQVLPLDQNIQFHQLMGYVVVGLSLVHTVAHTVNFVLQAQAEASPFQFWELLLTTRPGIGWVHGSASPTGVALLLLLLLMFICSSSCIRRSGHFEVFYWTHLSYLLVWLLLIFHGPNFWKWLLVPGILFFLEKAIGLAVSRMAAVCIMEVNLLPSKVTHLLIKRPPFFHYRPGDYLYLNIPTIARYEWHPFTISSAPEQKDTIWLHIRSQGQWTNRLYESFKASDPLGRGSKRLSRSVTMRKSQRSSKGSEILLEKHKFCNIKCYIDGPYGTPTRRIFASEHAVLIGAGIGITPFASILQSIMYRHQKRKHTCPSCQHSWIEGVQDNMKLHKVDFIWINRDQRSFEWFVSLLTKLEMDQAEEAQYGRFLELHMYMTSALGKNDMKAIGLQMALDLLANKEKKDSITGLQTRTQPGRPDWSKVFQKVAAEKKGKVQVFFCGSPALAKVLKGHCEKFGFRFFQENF
As for `C=CC1c2cc(O)c(OC)cc2CCN1Cc1cccc(OC(F)(F)F)c1` (stereo not given), the z-score was -4.4.
In turn, `CC(C)[Si](C#C[Si](C(C)C)(C(C)C)C(C)C)(O[C@H](C)c1cn(Cc2ccccc2)nn1)C(C)C` displayed a z-score of -2.82.
The value for `O=C1O[C@H](c2ccccc2)[C@H](c2ccccc2)N2[C@H]1[C@@H](C(=O)NC[C@H](O)c1ccccc1)[C@]1(C(=O)Nc3ccc(C#CC4=CCCCC4)cc31)[C@H]2c1ccccc1OCCO` was 1.83; that for `COc1ccc(-c2cc3c(c(Cc4ccccc4)n2)[Si](C(C)C)(C(C)C)OC3)cn1` was -2.02.
Turning to `C=CCC(OC(C)=O)[C@@H]1[C@@H](N(Cc2ccc(-c3cccc(C(F)(F)F)c3)o2)C(=O)Cc2ccc(OC)cc2)c2cc(OCCCO)ccc2N1C(=O)c1ccc2ccccc2c1` (stereo not given in full), the z-score was -1.9.
With `CCC(CC)C(O)C1C=CC2C(=O)N(c3ccccc3)C(=O)C2N1Nc1ccccc1` (stereo not given) the figure was -3.4; with `CN1C(=O)C2C=CC(C(O)c3c(F)cccc3Cl)N(NC(=O)OC(C)(C)C)C2C1=O` (stereo not given), -1.03; with `C=C[C@H](C)[C@@H](OC(=O)Nc1ccc(SC)cc1)c1ccc(O)c2ccccc12`, 0.894.
The value for `COc1ccccc1CN1C(=O)c2ccccc2[C@@H](C(=O)NCc2ccccc2)[C@@H]1c1ccc(CO)cc1` was -0.707; that for `O=C1OCC=C[C@H]2OC34C=CCN(Cn5nnc6ccccc65)C(=O)[C@H]3N(CCCCCO)C(=O)[C@@H]4[C@@H]12` (stereo not given in full) was 1.32.
With `Cc1ccc(S[C@]2(C(=O)NCC(C)C)CC(=O)N(Cc3cc(C(F)(F)F)cc(C(F)(F)F)c3)[C@@H]2c2ccc(CO)cc2)cc1` the figure was -0.188; with `CS(=O)(=O)CCOC(=O)C1=CC(CCCO)=CC(C2CC2)N(Cc2cc3c(cc2Br)OCO3)C=C1C(=O)OCCS(C)(=O)=O` (stereo not given), -1.11; with `C=CCOC(=O)[C@H]1[C@@H]2C(=O)O[C@@H](c3ccccc3)[C@@H](c3ccccc3)N2[C@@H](c2ccc(OCCOC(=O)[C@H]3C[C@H]4C(=O)N[C@@H](CCCCN(C)C)C(=O)N4[C@H]3c3cccc(OCCO)c3)cc2)[C@]12C(=O)Nc1ccc(I)cc12`, 1.06.
In turn, `COc1ccc([Si](C)(C)[C@H]2[C@H](CC(=O)N3CCC[C@H]3CO)O[C@@]3(C(=O)N(Cc4cccc(N5CCOC5=O)c4)c4ccccc43)[C@@H]2C)cc1` came in with a z-score of 4.67.
With `O=C1OCCC=C[C@H]2OC34C=CCN(c5ccc(Cl)cc5)C(=O)[C@H]3N(CCCO)C(=O)[C@@H]4C12` (stereo not given in full) the figure was 0.215; with `COc1ccc(C(O)C2C=CC3C(=O)N(C)C(=O)C3N2N(c2ccccc2)c2ccccc2)c2ccccc12` (stereo not given), -0.716.
With `COCC(=C=CC[C@H](O)c1cccc(OCCO)c1)CCO` the figure was -0.539.
With `CC[C@@H]1C=C(C(=O)O)[C@H](c2ccc(C)cc2)N1S(=O)(=O)c1ccc(C)cc1` the figure was -1.24; with `O=C1NC(=O)C2C1C=CC(C(O)C1CC=CCC1)N2Nc1ccccn1` (stereo not given), -1.61.
In the case of `COc1ccc(C(=O)Nc2cccc(CN3C(=O)[C@]4(O[C@H](CCn5cc(CCO)nn5)[C@@H]([Si](C)(C)c5ccc(OC)cc5)[C@@H]4C)c4ccccc43)c2)cc1`, the z-score was found to be 2.87.
For the compound `CS(=O)(=O)CCOC(=O)C1=CC(CCCO)=CC(c2ccc(CN3CCCC3)cc2)N(Cc2cccc(OC(F)(F)F)c2)C=C1C(=O)OCCS(C)(=O)=O` (stereo not given), the z-score is -0.504.
The value for `COC(=O)c1c2oc(c1C(=O)OC)C(=O)N[C@@H](C(C)C)Cn1cc(nn1)C1(CCCCC1)NC(=O)N[C@H](CO)CC2` was -0.124.
With `O=C1O[C@@H](c2ccccc2)[C@@H](c2ccccc2)N2[C@@H](c3ccc(OCCO)cc3)[C@]3(C(=O)Nc4ccc(C#CCCO)cc43)[C@@H](C(=O)NC[C@H](O)c3ccccc3)[C@H]12` the figure was 0.235.
With `CC(c1ccccc1)C(O)C1C=CC2C(=O)N(c3ccccc3)C(=O)C2N1Nc1ccccc1` (stereo not given) the figure was -5.54; with `CC1CC/C=C\[C@H]2OC34C=CCN(Cc5ccccc5)C(=O)[C@H]3N(C(C)CO)C(=O)[C@@H]4C2C(=O)O1` (stereo not given in full), 1.27.
